Experimental data reported in paper PMC4552634, “A New Set of Chemical Starting Points with Plasmodium falciparum Transmission-Blocking Potential for Antimalarial Drug Discovery” (PLoS ONE, 2015).
Out of some 13,000 compounds screened, about 3,200 (25%) showed an effect of 50% or more. This is one part of the list.

Test system: P. falciparum stage V gametocytes
Design: BacTiter-Glo ATP luminescence viability of purified stage V gametocytes in 384-well plates, per cent inhibition versus DMSO
Conditions: 48 h, 5 µM; inhibitor

SMILES	% Inhibition
COc1ccccc1-n1c(SCC(=O)Nc2ccccc2F)nc2cccnc21 [TCMDC-123647]	7.521%
COc1ccc2c(NCCc3ccccc3)cc(-c3ccccc3)nc2c1 [TCMDC-138992]	28.49%
Cc1[nH]c(C)c(-c2ccc(-c3cccc(Cl)c3)nc2)c(=O)c1Cl [TCMDC-136300]	76.37%
Cc1c(C(=O)C2CC2CN2CCC(N3CCCCC3)CC2)sc2ccccc12 (stereo not drawn) [TCMDC-132576]	19.76%
COc1cc(C)cc(CN2CCC(Cc3ccccc3)CC2)c1O [TCMDC-124540]	-75.55%
CCOC(=O)N(C)/N=C/[C@H](CCc1ccccc1)NC(=O)[C@H](CC(C)C)NC(=O)c1cc2cccc(OC)c2o1 [TCMDC-136018]	75%
O=C(O)c1ccc(NC(=O)C2CC(=O)N(Cc3ccc(Cl)cc3)C(=Nc3ccc(Cl)cc3)S2)cc1 (stereo not drawn) [TCMDC-124036]	-57.25%
Cc1onc(-c2ccccc2Cl)c1C(=O)Nc1cc(Cl)c(Cl)cc1Cl [TCMDC-123514]	9.365%
O=C(NC1CCC(CN2CCC(c3c[nH]c4ccccc34)CC2)CC1)c1[nH]c(=O)[nH]c(=O)c1F (stereo not drawn) [TCMDC-139889]	14.48%
Cc1ccc(NC(=O)c2nc(N3CCN(c4ccncc4)CC3)ccc2Cl)cc1F [TCMDC-135103]	90.08%
Cc1ccc(Cl)cc1N1CCN(CCCNC(=O)C2CCN(c3nc4ccccc4[nH]3)CC2)CC1 [TCMDC-124405]	57.08%
O=C(NC1CCC(N2CCC(c3nc4ccccc4s3)CC2)CC1)c1cc2ccccc2[nH]1 (stereo not drawn) [TCMDC-132780]	-77.63%
CC(C)N1CCN(C(CN2CCN(CCCOc3cccc(F)c3)CC2)c2ccc(F)cc2)CC1 (stereo not drawn) [TCMDC-135493]	99.24%
Cc1cc(C)c(NC(=O)NC2CCN(CCCCCNC(=O)/C=C/c3ccc(Cl)c(Cl)c3)CC2)c(C)c1 [TCMDC-135717]	-32.07%
O=C(NCC1CCC(CNCCCc2ccccc2)CC1)Nc1ccc(Cl)c(Cl)c1 (stereo not drawn) [TCMDC-140705]	-6.849%
CC1CCc2sc(-c3nnc(SC(C)C(=O)N4CCCC4)o3)cc2C1 (stereo not drawn) [TCMDC-124867]	8.673%
C=CCOc1cccc2c1CCN(CCN1CCC(NC(=O)c3ccc(-c4ccc(Cl)cc4)cc3)CC1)C2 [TCMDC-135633]	-61.81%
O=C(/C=C/c1ccc(Cl)c(Cl)c1)N1CCC(CN2CCC(c3c[nH]c4ccc(NS(=O)(=O)c5cccs5)cc34)CC2)CC1 [TCMDC-139955]	57.44%
COCCNCc1cccc(-c2ccc(CN(C(=O)NC3CCCCC3)C3CCN(Cc4ccccc4)CC3)cc2)c1 [TCMDC-140636]	84.07%
FC(F)(F)c1ccc2[nH]c(-c3ccc(-c4cccc(CNCC5CCCO5)c4)s3)nc2c1.O=C(O)C(F)(F)F (stereo not drawn) [TCMDC-133099]	-9.129%
O=c1cc(NCCCN(Cc2ccccc2)Cc2ccccc2)[nH]c2ccccc12 [TCMDC-139368]	-49.11%

SMILES	% Inhibition
O=C(NCCCCN1CCN(c2cccc(Cl)c2Cl)CC1)c1ccc2c(c1)CCN(C1CCC1)CC2 [TCMDC-136053]	20.89%
O=C(Nc1nc(-c2ccccn2)cs1)c1ccc(Br)s1 [TCMDC-123868]	65.77%
O=C(Cc1ccc[n+]([O-])c1)Nc1cccc(-c2cccc(-c3nc4cc(F)ccc4[nH]3)c2)c1 [TCMDC-136989]	-50%
CCOc1cccc(C(=O)Nc2cccc(CN3CCCN(Cc4ccc(O)cc4)CC3)c2)c1 [TCMDC-141862]	17.88%
COc1ccc(CNCc2ccc(-c3ccc(-c4nc5cc(C(F)(F)F)ccc5[nH]4)cc3)cc2)cc1.O=C(O)C(F)(F)F [TCMDC-132724]	-6.92%
COc1ccc(CNCc2ccc(-c3ccc(-c4nc5cccc(C)c5[nH]4)s3)cc2)cc1.O=C(O)C(F)(F)F [TCMDC-132727]	15.75%
O=C(N[C@H]1CCN(Cc2ccc(OC3CCN(Cc4ccccc4)CC3)cc2)C1)c1ccc(Cl)c(Cl)c1 [TCMDC-140265]	57.35%
COc1ccccc1C1CCN(C2CCC(NC(=O)/C=C/c3ccc(C(F)(F)F)cc3F)CC2)CC1 (stereo not drawn) [TCMDC-133486]	-41.82%
Oc1ccc(CCNc2nc(NCc3ccc4cc(Cl)ccc4c3)nc(N3CCNCC3)n2)cc1 [TCMDC-133782]	-8.892%
CCOC(=O)c1ccc(NC(=O)Nc2cccc(-c3cccc(-c4nc5ccc(F)cc5[nH]4)c3)c2)cc1 [TCMDC-133268]	-1.066%
COCC(C)n1c(SCC(=O)Nc2cc(C(F)(F)F)ccc2Cl)nc2ccccc2c1=O (stereo not drawn) [TCMDC-125436]	2.32%
CN(C)CCNCc1ccc(-c2ccc3c(Nc4ccc(Cl)cc4F)ccnc3c2)o1 [TCMDC-138391]	96.42%
Cc1ccccc1C1CCN(C2CCC(NC(=O)c3ccc(-c4cc(C(F)(F)F)nn4C)s3)CC2)CC1 (stereo not drawn) [TCMDC-134107]	-22.15%
Cc1cccnc1Nc1nc(-c2ccccn2)cs1 [TCMDC-125846]	115%
COc1cc2c(cc1NS(=O)(=O)c1ccc(OCc3ccc(Br)cc3)cc1)CCN(C1CCC1)CC2 [TCMDC-136020]	14.15%
Cc1cc(NC(=O)c2cccs2)ccc1OC1CCN(Cc2ccc(F)cc2)CC1 [TCMDC-133743]	2.358%
CC(Cc1ccc(NC(=O)c2ccc(NCCc3ccccc3)cc2)cc1)NCCc1cccc(Cl)c1 (stereo not drawn) [TCMDC-139832]	47.1%
COc1cc2c(cc1COc1ccccc1)CCN1Cc3cc(OC)c(OC)cc3CC21 (stereo not drawn) [TCMDC-141984]	-4.56%
COc1ccc(-c2cccc(NC(=O)c3cccc(C#N)c3)c2)cc1CN(C)CCO [TCMDC-132625]	94.55%
CCOc1ccc(-n2nc3c(Cl)nnc(-c4ccccc4)c3c2-c2ccccc2)cc1 [TCMDC-123899]	-2.574%
CCC[C@@H](C(=O)NCCc1cccc(OC)c1)N1C(=O)c2c(ccc(OC)c2OC)C1C(=O)Nc1c(C)cccc1C (stereo partly drawn) [TCMDC-141135]	18.96%
